Bioassay records (PubChem)
Most compounds without a hit are left out; they make up all but 18% or so of the library.
DT40 TDP1 no CPT – qHTS for Inhibitors of human tyrosyl-DNA phosphodiesterase 1 (TDP1): qHTS in cells in absence of CPT | 420,000 tested, 15% active | AID 686978, 2013 | DT40 Tdp1-/- hTDP1 cells, no CPT, ATP luminescence, 48 h | Potency, µM (top dose mostly 46.2 µM), most hits filed as inhibitors; note: nearly all actives have a fitted effect of over 55% in size
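Growth kinetics read by CellTiter-Glo luminescence after ≥48 hr at 37 °C. Cells: DT40 Tdp1-/- stably carrying human TDP1, 400 per well, compound exposure in the absence of CPT (DMSO vehicle).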
Gal4-VP16 FLuc – VP16 counterscreen qHTS for inhibitors of ROR gamma transcriptional activity. AID 2546, 2010. Drosophila S2 Gal4-VP16 UAS-luciferase, luminescence, 20 h. Potency, µM (highest dose often 53.6 µM), actives largely listed as inhibitors. 310,000 tested, 3.5% active;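 note: Gal4-VP16 expression switched on by copper sulfate through the metallothionein promoter; nearly all actives have a fitted effect of over 50% in size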
IL-1B inflam inh – qHTS for Inhibitors of Inflammasome Signaling: IL-1-beta AlphaLISA Primary Screen; THP-1 LPS/ATP IL-1B secretion, AlphaLISA, 16 h; stronger effect = lower value; activity change, % at 57.5 µM; 360,000 tested, 4.7% active; AID 743279, 2014; in the data active = activity change below about -50%; inconclusive = mostly about -30% to -49%
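THP-1 cells pretreated 1 hr with compounds (up to 57.5 uM final), then stimulated with LPS (250 ng/mL final) plus ATP (1.25 mM final); secreted IL-1B measured by AlphaLISA after 16 hr, decreased signal indicating inhibition.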
DT40 TDP1 CPT – qHTS for Inhibitors of human tyrosyl-DNA phosphodiesterase 1 (TDP1): qHTS in cells in presence of CPT | chicken DT40 Tdp1-/-;hTDP1 cells + 20 nM CPT, ATP luminescence, 48 h | Potency, µM (doses to about 46.2 µM), hits mostly inhibitors | 420,000 tested, 12% active | AID 686979, 2013; note: nearly all actives have a fitted effect of over 55% in size
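Chicken DT40 Tdp1-/- cells stably complemented with human TDP1 were seeded at 400 cells/well in medium containing 20 nM camptothecin, exposed to pin-transferred compounds, and grown at 37 °C for at least 48 hr. Viability was read as ATP luminescence.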
RORg inh – qHTS for inhibitors of ROR gamma transcriptional activity; AID 2551, 2010; 310,000 tested, 5.4% active; Drosophila S2 Gal4-RORgamma UAS-luciferase reporter, 20 h; Potency, µM (doses to about 53.6 µM), hits mostly inhibitors; Nuclear receptor ROR-gamma (Mus musculus), P51450; note: nearly all actives have a fitted effect of over 60% in size
Target sequence (P51450 whole entry, looked up, the tested form may be a part): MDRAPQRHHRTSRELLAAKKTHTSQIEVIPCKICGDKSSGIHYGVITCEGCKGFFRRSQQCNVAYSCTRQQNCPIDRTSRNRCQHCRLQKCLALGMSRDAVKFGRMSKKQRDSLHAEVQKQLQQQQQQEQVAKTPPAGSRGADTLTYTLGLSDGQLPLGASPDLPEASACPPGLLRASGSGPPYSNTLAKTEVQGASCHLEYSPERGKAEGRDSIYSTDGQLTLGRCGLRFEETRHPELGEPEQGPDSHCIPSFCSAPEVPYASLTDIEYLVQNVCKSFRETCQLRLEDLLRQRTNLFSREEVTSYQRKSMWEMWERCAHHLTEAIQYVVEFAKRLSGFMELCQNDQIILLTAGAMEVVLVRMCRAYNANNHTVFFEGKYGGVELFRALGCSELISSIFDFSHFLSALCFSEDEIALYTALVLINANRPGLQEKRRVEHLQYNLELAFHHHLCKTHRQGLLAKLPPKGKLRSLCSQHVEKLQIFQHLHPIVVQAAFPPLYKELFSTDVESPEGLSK
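Using a luciferase readout, inhibitors were identified by reduced reporter activity in Drosophila cells coexpressing a copper-inducible Gal4–ROR gamma fusion and UAS-driven Photinus luciferase, incubated 20 hr after 700 uM copper sulfate.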
LDHA block – qHTS assay for inhibitors of human lactate dehydrogenase. AID 1347041, 2019. activity change, % (values are at about 110 or 230 µM). 480,000 tested, 0.15% active. purified LDHA, NADH/diaphorase-resazurin fluorescence; stronger effect = lower value; in the data active = activity change below about -30%; inconclusive = mostly about -25% to -30%
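Human LDH5 at 2 nM final in Tris HCl pH 7.4 with 0.06 mM NADH and 0.2 mM pyruvate, reacted 5 minutes at room temperature. Remaining NADH coupled via diaphorase/resazurin; resorufin fluorescence read at 0 and 20 minutes, normalized to enzyme-free and DMSO wells.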
A number is an active result; . = inactive; ? = inconclusive; / = not tested or not shown. Unless noted, calls come from the whole dose curve; as a rule, active = well fitted curve in the direction sought with a large enough effect; inconclusive = small, poorly fitted or top-dose-only effect, or another doubt; inactive = no such curve, though single readings can be large; an effect the other way counts as inactive or inconclusive.

SMILES	DT40 TDP1 no CPT	Gal4-VP16 FLuc	IL-1B inflam inh	DT40 TDP1 CPT	RORg inh	LDHA block
CCCC(=O)NC1CCCc2c1cnn2-c1ccc(C)c(C)c1 (stereo unspecified)	?	.	.	.	?	.
COc1ccc(OC)c(-c2csc(NC(=O)Cc3ccc(F)cc3)n2)c1	?	.	-69.0	.	.	.
Cc1onc(-c2ccccc2Cl)c1C(=O)Nc1nnc(C2CCCCC2)s1	?	/	/	?	/	.
O=C(CCS(=O)(=O)c1ccc(Br)cc1)N1CCN(c2ccc(Cl)cc2)CC1	15µM	?	.	?	?	.
Cc1cccc(-n2c(SCc3cccc(C#N)c3)nnc2N2CCOCC2)c1	/	/	/	/	/	.
CNC(=O)NC(=O)C(C)n1nc(C(=O)O)c2ccccc2c1=O (stereo unspecified)	/	/	/	/	/	.
CNC(=O)c1ccc(CN(C)c2nc3ccccc3o2)cc1	/	/	/	/	/	.
C=CCOc1cccc(NC(=O)c2ccco2)c1	/	/	/	/	/	.
COc1ccc(CCNC(=O)c2cc(Nc3cc(C)cc(C)c3)nc3ccccc23)cc1OC	8.2µM	/	/	8.2µM	/	.
CCOc1ccc(Nc2nc(NCC3CCCO3)c3ccccc3n2)cc1 (stereo unspecified)	2.9µM	?	-98	26µM	?	.
FC(F)(F)c1ccccc1-c1nc(N2CCNCC2)c2ccccc2n1	.	.	/	?	.	/
CC(=O)c1c(C)[nH]c(C(=O)N2CCN(S(=O)(=O)c3ccc(C)cc3C)CC2)c1C	18µM	/	.	?	/	.
CCOC(=O)N1CCc2c(sc3c2c(=O)n(-c2ccc(CC)cc2)c(=O)n3Cc2cccc(OC)c2)C1	?	/	/	13µM	/	.
Cc1ccc(NC(=O)Cc2ccc(-n3c(C)nc4cccnc43)cc2)c(Cl)c1	4.1µM	/	/	5.2µM	/	.
Cc1cc(C)c2c(c1)SC1=NC(c3ccccc3)(C(F)(F)F)NC(=O)N12 (stereo unspecified)	?	.	-56	?	.	.
CC(N)c1ccc(OC(F)F)cc1 (stereo unspecified)	/	/	/	/	/	.
Cc1ccc(OCCn2c(CCNC(=O)C3CCCCC3)nc3ccccc32)cc1	/	/	/	/	/	.
Cc1ccc(C(=O)N2CCN(c3ccccc3)CC2)cc1C	.	.	.	.	.	.
COc1ccc(C2=NCCn3nc4cc([N+](=O)[O-])ccc4c32)cc1	.	/	.	.	/	.
OCCCCNCc1ccc(OCc2ccc(Cl)cc2)cc1	?	.	.	?	.	.
COc1ccc([C@H]2CC(=O)C=C(c3ccc(C)cc3)C2)cc1OC	?	/	.	18µM	/	.
Cc1ccc(F)cc1C(=O)Nc1nc(C)c(C)s1	/	/	/	/	/	.
CCCCOc1ccc(S(=O)(=O)Nc2cc(OC)ccc2OC)cc1	16µM	?	-75	?	.	.
CN1Cc2c(N3CCOCC3)nc3sc(C(=O)c4ccc(Br)cc4)c(N)c3c2CC1(C)C	5.2µM	?	/	4.1µM	11µM	.
COc1ccc(-c2ncccc2OC(=O)C23CC4CC(CC(C4)C2)C3)cc1	23µM	.	.	18µM	.	.
SMILES	DT40 TDP1 no CPT	Gal4-VP16 FLuc	IL-1B inflam inh	DT40 TDP1 CPT	RORg inh	LDHA block
O=C(Nc1ccc(N2CCN(C(=O)c3ccco3)CC2)cc1)C(c1ccccc1)c1ccccc1	16µM	.	.	21µM	.	.
CCc1ccc2c(c1)/C(=C/C(=O)c1cccs1)C(=O)N2	5.2µM	10µM	-106	3.3µM	5.6µM	.
CS(=O)(=O)N(CC(=O)O)c1ccc(C23CC4CC(CC(C4)C2)C3)cc1	.	.	.	.	.	.
COC(=O)C1=C(C)NC(=O)NC1c1cn(-c2ccccc2)nc1-c1ccc(OC)c(Cl)c1 (stereo unspecified)	21µM	/	/	?	/	.
O=C(NN=Cc1cccc(O)c1O)c1ccccc1	4.61µM	/	.	2.59µM	/	.
CNC(=O)CCNC(=O)c1cc(-c2ccc(OC)cc2)nc2ccccc12	/	/	/	/	/	.
Cn1c(=O)c2c(ncn2CC(=O)Nc2nc(-c3ccc(-c4ccccc4)cc3)cs2)n(C)c1=O	/	/	/	/	/	.
Cc1ccc(OCC(=O)c2ccc3c(c2)CCCC3)cc1C	?	.	.	?	.	.
O=C(CSc1n[nH]c(-c2cccc(Br)c2)n1)c1ccc(Cl)cc1	/	/	/	/	/	.
COc1ccc(C(=O)c2ccc(OC)cc2OC)cc1	5.8µM	.	.	.	.	.
Cc1cc(C)c2c(NC(=S)NC(=O)c3ccccc3)n[nH]c2n1	.	?	.	.	5.6µM	.
Cn1c(=O)c2c(SCC(=O)NCc3ccco3)nc(CC(C)(C)C)nc2n(C)c1=O	18µM	.	.	?	.	.
Cc1ccc(NCc2n[nH]c(=S)n2-c2ccccc2)cc1	.	.	.	.	8.91µM	.
Cc1oc(-c2ccccc2)nc1CC(=O)NC(C)CN1CCOCC1 (stereo unspecified)	/	/	/	/	/	.
CCCOc1ccc(C(=O)Nc2cccc3ncccc23)cc1	/	/	/	/	/	.
CCOc1cc2c(cc1NC(=O)Cc1ccc(OC)cc1)OC(C)C2 (stereo unspecified)	/	/	/	/	/	.
COc1ccc(S(=O)(=O)CCC(=O)N2CCN(c3ccc(C(C)=O)cc3)CC2)cc1	15µM	.	.	?	.	.
COc1ccc(Cc2nc3ccc(C(=O)NCCc4ncccc4C)cc3o2)cc1OC	23µM	/	.	21µM	/	.
CC(C)(CNC(=O)C1c2ccccc2-c2ccccc21)N1CCOCC1	.	.	-68	.	.	.
COc1ccccc1NC(=O)CSc1oc(-c2cccs2)nc1S(=O)(=O)c1ccc(Br)cc1	?	/	/	23µM	/	.
CCOC(=O)CC(NC(=O)c1cc2cc(OC)ccc2oc1=O)c1ccc(C)cc1 (stereo unspecified)	/	/	/	/	/	.
CC(=O)N(/N=C/c1ccc(C)cc1)c1nc(CCl)cs1	?	.	.	15µM	.	.
CCOC(=O)c1cc(-c2ccccc2)nc2nc(N(CC)CC)sc12	?	?	-53.9	.	.	.
O=C(NCCCN1CCN(c2ccccc2)CC1)c1ccc2nc(CCc3ccccc3)oc2c1	4.6µM	/	/	3.7µM	/	.
Cc1ccc(C(=O)Nc2ccc3c(c2)CCC3)s1	/	/	/	/	/	.
S=c1[nH]c2ccccc2s1	?	10µM	/	?	7.94µM	.
